Screening results (PubChem)
L3MBTL1 inh = inhibitors of human L3MBTL1. AlphaScreen L3MBTL1–H3K9me1 peptide binding. Potency, µM (top dose mostly 57.1 µM), inactives show top-dose activity, negative = inhibition, actives largely listed as inhibitors. 0.66% of 230,000 active. AID 485360; further: on the % scale 0 is the no-effect control and ±100 the full control effect; nearly all actives have a fitted effect of over 60% in size
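L3MBTL1 50 nM + b-AHA-H3(1-15)K9me1 75 nM, 30 min RT; compound added, 30 min RT; streptavidin donor/Ni-chelate acceptor beads 10 ug/mL each final, 30 min RT dark; AlphaScreen read.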
BAZ2B inh = blocks human BAZ2B. Q9UIF8. AlphaScreen BAZ2B-H3K14Ac peptide displacement. AID 504333. 4.4% of 360,000 active. Potency, µM (series often up to 114 µM), for the others: top-dose activity change, negative = inhibition, most hits filed as inhibitors; further: on the % scale 0 is the no-effect control and ±100 the full control effect; nearly all actives have a fitted effect of over 60% in size
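BAZ2B 50 nM plus b-H3(5-23)K14Ac 50 nM, PBS pH 7.4/0.01% Tween-20, 30 min RT; compound added (max 110 uM), 30 min RT; streptavidin donor/Ni-chelate acceptor beads 10 ug/mL final, 20 min dark; AlphaScreen read.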
PLK1 PBD inh = blocks phosphopeptide binding to human PLK1 polo-box domain; P53350; Plk1 PBD binding of FITC phosphopeptide, fluorescence polarization; Potency, µM, inactives show max response, negative = inhibition, most hits filed as inhibitors; 2.8% of 360,000 active; AID 720504; further: series mostly up to about 57 µM; on the % scale 0 is the no-effect control and ±100 the full control effect; nearly all actives have a fitted effect of over 65% in size
Target sequence (P53350 whole entry, looked up, the tested form may be a part): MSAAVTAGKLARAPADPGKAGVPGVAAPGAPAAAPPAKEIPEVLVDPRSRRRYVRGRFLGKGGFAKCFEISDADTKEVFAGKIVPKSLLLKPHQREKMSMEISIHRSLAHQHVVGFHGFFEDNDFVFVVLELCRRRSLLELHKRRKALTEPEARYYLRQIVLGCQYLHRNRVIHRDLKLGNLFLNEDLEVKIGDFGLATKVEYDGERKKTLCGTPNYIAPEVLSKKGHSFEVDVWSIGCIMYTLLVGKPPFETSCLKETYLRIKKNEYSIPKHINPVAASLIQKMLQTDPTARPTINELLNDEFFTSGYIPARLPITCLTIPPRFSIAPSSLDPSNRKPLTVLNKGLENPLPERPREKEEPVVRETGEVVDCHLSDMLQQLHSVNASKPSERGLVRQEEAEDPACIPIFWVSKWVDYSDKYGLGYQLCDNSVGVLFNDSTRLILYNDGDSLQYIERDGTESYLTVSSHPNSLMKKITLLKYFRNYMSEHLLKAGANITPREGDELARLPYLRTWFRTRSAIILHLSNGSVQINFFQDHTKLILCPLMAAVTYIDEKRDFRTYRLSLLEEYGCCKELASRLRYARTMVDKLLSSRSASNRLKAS
JMJD2A Tudor inh = JMJD2A Tudor domain (human) inhibition; AlphaScreen JMJD2A-Tudor / H3K4me3 peptide binding; Potency, µM (titrated, usually from 114 µM), for the others: top-dose activity change, negative = inhibition, most hits filed as inhibitors; 4.4% of 390,000 active; O75164; further: on the % scale 0 is the no-effect control and ±100 the full control effect; nearly all actives have a fitted effect of over 50% in size
HP1b binding inh = inhibitors of HP1-beta chromodomain binding to methylated histone tails | P83916 | AlphaScreen HP1-beta / biotin-H3K9me3 peptide binding | Potency, µM (top dose mostly 114 µM), inactives show at the highest dose activity change, negative = inhibition, hits mostly inhibitors | 0.56% of 390,000 active | AID 540317; further: nearly all actives have a fitted effect of over 70% in size
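Compound inhibition of the preformed complex between 50 nM HP1-beta and 50 nM biotinylated H3K9me3 peptide was read by AlphaScreen. Buffer was PBS pH 7.4 with 0.01% Tween-20. Incubations ran 30 min at room temperature, with 10 ug/mL donor/acceptor beads.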
VDR inhibitor = vitamin D3 receptor (human) inhibition. VDR-SRC2-3 peptide fluorescence polarization, 2 h. Potency, µM, inactives show max response, negative = inhibition, hits mostly inhibitors. 0.93% of 400,000 active. AID 504847; further: on the % scale 0 is the no-effect control and ±100 the full control effect
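FP read-out; VDR + SRC2-3 coactivator peptide; 23 nl compound by pintool; 2 h RT incubation; reagents held at 4 deg C, protected from light.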
Numbers without * were called inactive; u = inconclusive; x = no result given; [ ] = dose if it differs, or a comment. Compounds with a hit are over-represented: about 6.9% of the library has one in this group of screens. The call rests on the fitted dose curve; in most records, active means well fitted curve in the direction sought with a large enough effect; inconclusive means small, poorly fitted or top-dose-only effect, or another doubt; inactive means no such curve, though single readings can be large; an effect the other way counts as inactive or inconclusive. Potency means the concentration at half of the fitted maximal effect.

SMILES	L3MBTL1 inh	BAZ2B inh	PLK1 PBD inh	JMJD2A Tudor inh	HP1b binding inh	VDR inhibitor
Cc1cc2nc3c(c(C(F)(F)F)n2n1)CCCC3	-4%	-2%	-8%	-2%	38%	-5%
CCCCOC(=O)c1ccc(NC(=O)c2cnc3ccc(C)cn3c2=O)cc1	x	1%	x	-7%	22%	-8%
Oc1ccc2ccccc2c1CNc1ccc(Br)cc1	x	40µM*	6.7µM*	u	-15%	u
CCN(CC)c1ccc(CNc2ccc(Br)cn2)cc1	-10%	22µM*	-2%	u	-22%	16%
Cc1oncc1-c1cn2ccccc2n1	x	6%	-4%	-4%	20%	10%
CCOC(=O)C1=C2c3ccc4ccccc4c3CC(C)(C)N2C(=O)C1=O	0%	-2%	-15%	-13%	37%	-20%
COc1ccc(C(=O)C[n+]2ccccc2C)cc1	-9%	-3%	6µM*	25µM*	u	32µM*
COc1ccccc1/C=N/NC(=O)c1ccc(-c2ccccc2)cc1	-3%	1%	30µM*	-14%	2%	6%
O=C(C1CCN(CC2CC=CCC2)CC1)N(CCc1ccccc1)Cc1ccccc1 (stereo unspecified)	0%	79µM*	3%	u	42%	-20%
N#CC(c1ccc(Cl)cc1)c1c(Cl)cc(-n2ncc(=O)[nH]c2=O)cc1Cl (stereo unspecified)	x	x	x	x	x	28µM*
CC1CN(S(=O)(=O)c2ccc(C(=O)Nc3nnc(-c4ccccn4)o3)cc2)CC(C)O1 (stereo unspecified)	x	x	-3%	89µM*	37%	4%
COc1cccc2c1C(=O)CC(c1ccccc1)O2 (stereo unspecified)	x	x	x	x	x	-10%
COc1ccc(OC)c(C2=NS(=O)(=O)N(C)C(C(=O)Nc3ccc(F)cc3F)=C2)c1	x	u	30µM*	-6%	-10%	u
O=C(Oc1c(Cl)cc(Cl)c2cccnc12)c1cccs1	16%	24%	-2%	38%	125%	5%
O=S(=O)(NCc1cccnc1)c1cccn1-c1ncc(C(F)(F)F)cc1Cl	-5%	-15%	-10%	-7%	22%	16%
CCOC(=O)c1[nH]c2ccccc2c1NC(=O)c1cc(Cl)ccc1Cl	x	-16%	x	-27%	5%	3%
CCOc1cc(C(=O)CCC(=O)OCC(=O)NC(=O)NCC(C)C)ccc1O	x	-13%	-2%	-14%	37%	21%
COc1ccc(-n2ncc3c(NCCC4=CCCCC4)ncnc32)cc1	x	3%	x	-20%	22%	4%
c1ccc(-c2csc3ncnc(NCCCN4CCOCC4)c23)cc1	20%[11.4 µM]	-2%	5%	-11%	33%	5%
NC(=O)CCN1CCN(Cc2cn[nH]c2-c2cccc3ccccc23)CC1	0%	-2%	19%	-10%	33%	23%
CNC(=S)N(CCc1c(C)[nH]c2ccc(C)cc12)Cc1ccc(OC)c(OC)c1	-3%	32µM*	7%	u	-2%	5%
C=CCc1ccc(OCCCNCc2ccccc2)c(OC)c1	0%	50µM*	-7%	28µM*	u	-27%
Cc1ccc(CNC(=O)CCCN2C(=O)CCn3nc(-c4cccn4C)cc32)cc1	x	u	x	-28%	-5%[57 µM]	8%
CCc1nnc(NS(=O)(=O)c2ccc(NC(=S)NC(=O)c3ccc(Br)cc3)cc2)s1	-5%	u	u	u	-21%	u
CNC(=S)N(CCc1c(C)[nH]c2ccc(Cl)cc12)Cc1cc(OC)c(OC)c(OC)c1	-23%	u	3%	u	0%	-1%
CN(C)c1ccc(P(=O)(COc2ccc([N+](=O)[O-])cc2)c2ccc(N(C)C)cc2)cc1	-41%	25µM*	-7%	22µM*	u	5%
O=C(Cn1cc(C(F)(F)F)ccc1=O)N/N=C/c1ccccc1O	-26%	4%	30µM*	-1%[11.4 µM]	6%	u
Cn1cccc1-c1nc2ccccc2[nH]1	-26%	u	3%	-33%	u	-4%
